Measurements reported in paper PMC4336329 (PLoS ONE, 2015).
Out of some 310,000 compounds screened, about 14,000 (4.5%) showed an effect of 50% or more. The effect is printed as a negative number. Many of the other results were omitted from the sample, so strong results are more common in it than they were.

target: human ether-à-go-go-related gene (hERG) potassium channel (human, UniProt Q12809); assay: primary screen, population patch clamp on CHO cells stably expressing hERG; higher = less effect of the substance
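Further: peak tail current of the secondary pulse compared with the same well before compound.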

human ether-à-go-go-related gene (hERG) potassium channel, sequence (Q12809 whole entry, looked up): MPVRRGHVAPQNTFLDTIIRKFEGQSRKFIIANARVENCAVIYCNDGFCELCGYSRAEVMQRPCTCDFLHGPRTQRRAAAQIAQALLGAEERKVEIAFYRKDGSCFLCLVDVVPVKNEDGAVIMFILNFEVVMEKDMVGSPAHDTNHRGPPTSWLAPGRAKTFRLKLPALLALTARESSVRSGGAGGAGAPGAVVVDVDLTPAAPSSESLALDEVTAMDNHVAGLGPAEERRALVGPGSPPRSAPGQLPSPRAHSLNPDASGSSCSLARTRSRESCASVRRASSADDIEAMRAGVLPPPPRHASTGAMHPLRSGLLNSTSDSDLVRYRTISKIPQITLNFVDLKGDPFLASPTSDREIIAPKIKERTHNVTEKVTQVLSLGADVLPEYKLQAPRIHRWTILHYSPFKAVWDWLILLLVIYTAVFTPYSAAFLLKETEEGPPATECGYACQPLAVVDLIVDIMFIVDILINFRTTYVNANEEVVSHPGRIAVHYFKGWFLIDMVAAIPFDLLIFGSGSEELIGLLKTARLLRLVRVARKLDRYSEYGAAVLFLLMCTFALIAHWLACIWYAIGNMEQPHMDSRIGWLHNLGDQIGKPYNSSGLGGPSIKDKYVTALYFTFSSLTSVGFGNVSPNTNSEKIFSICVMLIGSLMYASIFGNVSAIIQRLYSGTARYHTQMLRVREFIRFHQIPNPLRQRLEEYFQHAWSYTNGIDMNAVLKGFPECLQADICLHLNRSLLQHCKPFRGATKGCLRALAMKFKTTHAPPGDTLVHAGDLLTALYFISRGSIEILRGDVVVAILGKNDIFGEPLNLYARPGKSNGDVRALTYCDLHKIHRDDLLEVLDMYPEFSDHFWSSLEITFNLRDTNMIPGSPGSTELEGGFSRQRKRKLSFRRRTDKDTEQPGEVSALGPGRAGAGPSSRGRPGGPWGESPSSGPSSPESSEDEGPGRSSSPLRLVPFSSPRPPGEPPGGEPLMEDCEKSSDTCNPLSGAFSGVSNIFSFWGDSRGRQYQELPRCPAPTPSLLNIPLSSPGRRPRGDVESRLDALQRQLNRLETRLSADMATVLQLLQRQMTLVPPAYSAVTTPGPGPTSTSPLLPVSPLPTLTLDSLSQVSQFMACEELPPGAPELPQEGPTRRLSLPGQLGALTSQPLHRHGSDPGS

| SMILES | hERG current change (%, negative = inhibition) at 10uM [%] |
| --- | --- |
| CCC(C)(C)n1nnnc1C(c1ccc(OC)c(OC)c1)N1CCN(c2ccccc2)CC1 (stereo not shown) | -39.5 |
| Cc1cc(=O)oc2cc(OCC(=O)N3CCN(C(=O)c4ccco4)CC3)ccc12.Cl | -32.6 |
| O=C(COc1ccc(S(=O)(=O)N2CCCC2)cc1Cl)NCc1cccnc1 | -55 |
| COc1ccc(S(=O)(=O)N2CCCC(C(=O)O)C2)cc1Cl (stereo not shown) | 6.43 |
| COc1cccc(C(=O)C2CCCN(Cc3ccc4nsnc4c3)C2)c1 (stereo not shown) | -26 |
| Cc1ccc(S(=O)(=O)N(Cc2cc3ccccc3[nH]c2=O)CC2CCCO2)cc1 (stereo not shown) | 10.5 |
| Cc1nn(CC(O)Cn2c3c(c4ccccc42)CCN(C)C3=O)c(C)c1Br (stereo not shown) | -17.5 |
| CC1CCCCN1C(=S)Nc1ccc2nc3n(c(=O)c2c1)CCCCC3 (stereo not shown) | -59 |
| CCn1ccnc1CN1CCCC(C(=O)c2ccc3cc(OC)ccc3c2)C1 (stereo not shown) | -70.6 |
| COC(=O)CSc1nnc(COc2ccc([N+](=O)[O-])cc2)n1C | -47.6 |
| O=C(NC1CCCCC1)C1CC=CCC1C(=O)OCC(Cl)=C(Cl)Cl (stereo not shown) | -20.7 |
| CCOC(=O)c1sc(NC(=S)NC(=O)C2CCCC2)cc1C | 7.72 |
| COC(=O)c1ccc(CSc2nnc3c(Cl)cc(Cl)cn23)o1 | 10.9 |
| O=C(CCC(=O)N1CCOCC1)c1ccc(F)cc1 | 36.5 |
| COc1ccc(C(CC(=O)O)N2Cc3ccccc3C2=O)cc1 (stereo not shown) | 14.4 |
| CN1CCN(c2ccc([N+](=O)[O-])c(Sc3nc4ccccc4[nH]3)c2)CC1 | -19.7 |
| O=C(N/N=C/c1ccncc1)c1cccc([N+](=O)[O-])c1 | -5.83 |
| N#CC1(NC(=O)CN2c3cccc4cccc(c34)S2(=O)=O)CCCCC1 | 14.9 |
| CC(=O)c1ccc(N2CCN(C(=O)c3cccs3)CC2)c(F)c1 | -28.3 |
| Cc1cc(Oc2nnnn2-c2ccccc2)ccc1Cl | -15.3 |
| O=C(Nc1c2c(nc3ccccc13)CCCC2)c1ccccc1F | -3 |
| O=C(Nc1ccc(-n2cnnn2)cc1)C(c1ccccc1)c1ccccc1 | 8.56 |
| COc1ccc(S(=O)(=O)N2CCc3ccccc32)cc1C(=O)N1CCOCC1 | -0.239 |
| Cc1cccc(OCC(=O)Nc2cc(C)ccc2O)c1 | 12.4 |
| COc1ccc(-n2c(SC(C)C(=O)N3CCOCC3)nc3ccccc3c2=O)cc1 (stereo not shown) | 6.84 |
| O=C(CN1C(=O)NC2(CCCC2)C1=O)N1CCN(C(=O)c2ccco2)CC1 | 4.41 |
| CCCn1c(=O)[nH]c(=O)c2c1nc(-c1ccc(OC(F)F)c(OC)c1)n2CCOC | -50.5 |
| COc1ccc(-[n+]2c(-c3ccccc3)cc(-c3ccccc3)cc2-c2ccccc2)cc1.[O-][Cl+3]([O-])([O-])[O-] | -71.9 |

| SMILES | hERG current change (%, negative = inhibition) at 10uM [%] |
| --- | --- |
| CN(CCNC(=O)c1cc2c(-c3ccccc3F)nn(C)c2s1)C1CCCCC1 | -50.8 |
| CCOC(=O)C1CCN(C(=O)COc2ccc(N(C)S(=O)(=O)c3ccc(C)cc3)cc2)CC1 | -57.7 |
| Cc1ccc(C(=O)O/N=C(\N)Cc2ccc([N+](=O)[O-])cc2)c(Cl)c1 | -46.3 |
| Nc1c(N2CCN(c3ccccc3)CC2)c2ccccc2oc1=O | -50.1 |
| O=C1C=C(/C=C/c2ccccc2)C[C@@H](c2ccc(F)cc2)C1 | -59.7 |
| COc1ccccc1CNC(=O)C1CCN(c2ncnc3c2nc2n3CCCCC2)CC1 | 6.69 |
| COc1ccc(-c2nnn(-c3cc(Cl)cc(Cl)c3)c2N)cc1 | 18.3 |
| CNC(=O)COC(=O)c1ccc(NC(=O)CC#N)cc1 | 11.9 |
| CC(=O)N1CCN(c2ccccc2NC(=O)c2cc3ccccc3o2)CC1 | -49.8 |
| Cc1cc(C(=O)N2CCCC(N3CCN(c4ccc(F)cc4)CC3)C2)no1 (stereo not shown) | -37.7 |
| COc1ccc(NC(=O)CSc2ccc3nnc(-c4cccnc4)n3n2)cc1OC | 1.17 |
| COc1ccc(Cl)cc1NC(=O)CN(C)C(=O)c1cn(-c2ccccc2)nc1-c1cccnc1 | -59.9 |
| CCc1cc2c(NC(Cc3c[nH]c4ccccc34)C(=O)O)nc(C)nc2s1 (stereo not shown) | 31.3 |
| CCOc1ccc(C(=O)OC2CC3CCC(C2)N3C)cc1.Cl (stereo not shown) | -30 |
| CC(C)(C)S(=O)(=O)c1nc2ccccc2s1 | 6.74 |
| COc1ccc(-c2cc(=O)oc3c(C)c(OC(C)C(=O)N4C[C@H]5C[C@@H](C4)c4cccc(=O)n4C5)ccc23)cc1 (stereo partly shown) | -47.2 |
| C=CCOc1ccc(CN(C)C(=O)C2CCCO2)cc1 (stereo not shown) | 2.34 |
| O=C(CCCNS(=O)(=O)c1cccs1)N1CCN(c2cccc(Cl)c2)CC1 | -56.9 |
| Cc1ccc(CN2CCCC(C(=O)c3cccc(C(F)(F)F)c3)C2)o1 (stereo not shown) | -19.3 |
| CCC(C(=O)Nc1ccc(C(=O)O)cc1NC(=O)C(CC)c1ccccc1)c1ccccc1 (stereo not shown) | 9.71 |
| CNC(=O)n1cc(C)c(-c2cccs2)n1 | 5.15 |
| COc1ccc(Cc2nc3ccc(C(=O)NCCCSC)cc3o2)cc1OC | 0.503 |
| O=[N+]([O-])c1ccc(N2CCN(c3ccc(F)cc3)CC2)cn1 | -48.7 |
| CCOc1ccccc1NC(=O)c1ccc(S(=O)(=O)N2CCOCC2)cc1 | -2.46 |
| CC(=O)c1cccc(NC(=O)C2CCN(C(=O)c3ccc([N+](=O)[O-])cc3)CC2)c1 | -69.6 |
| COc1ccc(/C=C/c2cc[n+](C(=O)Cc3ccccc3)cc2)cc1.[Cl-] | -51.2 |
| O=C(/C=C/c1ccc(Cl)c(Cl)c1)N1CCOCC1 | -1.3 |
